Values joined by “and” are separate entries in the source; they are usually repeats but may differ in a detail not shown here. Equal values may be shown once. Results filed as inconclusive are left out. Some structures have more than one record in an assay (separate samples or runs), and their calls can disagree. Active and inactive are the calls of the source. Calls come from the whole dose curve; as a rule, active = well fitted curve in the direction sought with a large enough effect in the repeat runs; inconclusive = weak or mixed curves; inactive = no such curve, though single readings can be large; an effect the other way counts as inactive or inconclusive.
How the values were obtained:
[1] = qHTS RealTime-Glo MT Cell Viability Assay in HepG2 cells - 40 hour (AID 1224870); note: nearly all actives have a fitted effect of over 50% in size; note: potency is the fitted concentration of half-maximal effect
Outline: (§1)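 HepG2 cells (600/well) mixed with RealTime-Glo MT reagent, settled 5 h at 37 C/5% CO2 before compound addition. Nonlytic NanoLuc luminescence from viable-cell prosubstrate reduction read repeatedly during 40 h treatment at 37 C.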

[2] = A CellTox Green Cytotoxicity Assay to monitor cytotoxicity in HEK293 cells - 40 hour (AID 1224871); note: nearly all actives have a fitted effect of over 45% in size; note: potency is the fitted concentration of half-maximal effect
Outline: (§2)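 HEK293 cells, 600/well, were preincubated 5 hours and then exposed to compounds at 37 C for up to 40 hours. A cell-impermeant cyanine dye staining dead-cell DNA was read by fluorescence at 0, 8, 16, 24, 32 and 40 h time points.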

[3] = qHTS RealTime-Glo MT Cell Viability Assay in HEK293 cells - 16 hour (AID 1224872); note: nearly all actives have a fitted effect of over 50% in size; note: potency is the fitted concentration of half-maximal effect
Outline: (§3)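 Viability tracked continuously by luminescence as live cells reduce a prosubstrate for NanoLuc; HEK293 cells preincubated 5 h, compound-treated at 37 C, and read at 0, 8, 16, 24, 32 and 40 h.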

[4] = qHTS RealTime-Glo MT Cell Viability Assay in HEK293 cells - 40 hour (AID 1224874); details: RealTime-Glo luminescence; max response: stronger effect = lower value; note: nearly all actives have a fitted effect of over 50% in size; note: potency is the fitted concentration of half-maximal effect
Outline: (§4)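 600 cells/well were plated with the nonlytic NanoLuc/prosubstrate reagent, pre-incubated 5 h, then given 23 nL of compound in DMSO. Incubation at 37 C for 40 h, with luminescence from viable-cell-reduced substrate read repeatedly from 0 h.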

[5] = A CellTox Green Cytotoxicity Assay to monitor cytotoxicity in HEK293 cells - 24 hour (AID 1224875); note: nearly all actives have a fitted effect of over 45% in size; note: potency is the fitted concentration of half-maximal effect
Outline: as §2

[6] = A CellTox Green Cytotoxicity Assay to monitor cytotoxicity in HepG2 cells - 16 hour (AID 1224876); note: nearly all actives have a fitted effect of over 45% in size; note: potency is the fitted concentration of half-maximal effect
Outline: (§5)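 HepG2 cells, 600/well, preincubated 5 h with CellTox Green dye, then exposed to Tox21 compounds in DMSO at 37 C for up to 40 h. Dead-cell DNA fluorescence read at the indicated time point.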

[7] = qHTS RealTime-Glo MT Cell Viability Assay in HepG2 cells - 32 hour (AID 1224877); note: nearly all actives have a fitted effect of over 55% in size
Outline: (§6)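 Viability was tracked continuously by NanoLuc luminescence from prosubstrate reduced by living HepG2 cells, at successive time points over 40 h of compound exposure. Cells with reagent were preincubated 5 h at 37 °C before compound addition.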

[8] = A CellTox Green Cytotoxicity Assay to monitor cytotoxicity in HepG2 cells - 24 hour (AID 1224878); note: nearly all actives have a fitted effect of over 45% in size; note: potency is the fitted concentration of half-maximal effect
Outline: as §5

[9] = A CellTox Green Cytotoxicity Assay to monitor cytotoxicity in HepG2 cells - 40 hour (AID 1224879); note: nearly all actives have a fitted effect of over 40% in size; note: potency is the fitted concentration of half-maximal effect
Outline: as §5

[10] = qHTS RealTime-Glo MT Cell Viability Assay in HEK293 cells - 0 hour (AID 1224880); note: nearly all actives have a fitted effect of over 45% in size; note: potency is the fitted concentration of half-maximal effect
Outline: as §4

[11] = A CellTox Green Cytotoxicity Assay to monitor cytotoxicity in HEK293 cells - 32 hour (AID 1224881); note: nearly all actives have a fitted effect of over 40% in size; note: potency is the fitted concentration of half-maximal effect
Outline: as §2

[12] = A CellTox Green Cytotoxicity Assay to monitor cytotoxicity in HepG2 cells - 0 hour (AID 1224882); note: nearly all actives have a fitted effect of over 35% in size; note: potency is the fitted concentration of half-maximal effect
Outline: as §5

[13] = A CellTox Green Cytotoxicity Assay to monitor cytotoxicity in HepG2 cells - 32 hour (AID 1224883); note: nearly all actives have a fitted effect of over 50% in size; note: potency is the fitted concentration of half-maximal effect
Outline: as §5

[14] = A CellTox Green Cytotoxicity Assay to monitor cytotoxicity in HEK293 cells - 8 hour (AID 1224884); note: nearly all actives have a fitted effect of over 35% in size; note: potency is the fitted concentration of half-maximal effect
Outline: as §2

[15] = qHTS RealTime-Glo MT Cell Viability Assay in HepG2 cells - 16 hour (AID 1224885); note: nearly all actives have a fitted effect of over 50% in size
Outline: as §6

[16] = qHTS RealTime-Glo MT Cell Viability Assay in HEK293 cells - 24 hour (AID 1224886); note: nearly all actives have a fitted effect of over 50% in size; note: potency is the fitted concentration of half-maximal effect
Outline: as §3

[17] = qHTS RealTime-Glo MT Cell Viability Assay in HEK293 cells - 8 hour (AID 1224887); note: nearly all actives have a fitted effect of over 50% in size; note: potency is the fitted concentration of half-maximal effect
Outline: as §4

[18] = A CellTox Green Cytotoxicity Assay to monitor cytotoxicity in HEK293 cells - 16 hour (AID 1224888); note: nearly all actives have a fitted effect of over 35% in size; note: potency is the fitted concentration of half-maximal effect
Outline: as §2

[19] = qHTS RealTime-Glo MT Cell Viability Assay in HepG2 cells - 0 hour (AID 1224889); note: nearly all actives have a fitted effect of over 50% in size; note: potency is the fitted concentration of half-maximal effect
Outline: as §6

[20] = qHTS RealTime-Glo MT Cell Viability Assay in HepG2 cells - 8 hour (AID 1224873); note: nearly all actives have a fitted effect of over 55% in size
Outline: as §1
% is set by controls: 0 for no effect and ±100 for the full control effect.

CCOC(=O)C(C)OC(=O)c1cc(Oc2ccc(C(F)(F)F)cc2Cl)ccc1[N+](=O)[O-] (stereo not given)
30.7 µM (active) and inactive: Potency [16]
inactive: Potency [1] | Potency [2] | max response [4] -24.2% | Potency [5] | Potency [6] | Potency [7] | Potency [8] | Potency [9] | Potency [10] | Potency [11] | Potency [12] | Potency [13] | Potency [14] | Potency [15] | Potency [18] | Potency [19]
active: Potency [3] 30.7 µM | Potency [17] 30.7 µM

C=CC(=O)OCCO
inactive: Potency [1] | Potency [2] | Potency [3] | Potency [20] | max response [4] 4.73% and 14.7% | Potency [5] | Potency [6] | Potency [7] | Potency [8] | Potency [9] | Potency [10] | Potency [11] | Potency [12] | Potency [13] | Potency [14] | Potency [16] | Potency [17] | Potency [18] | Potency [19]

Brc1ccc(Oc2cc(Br)c(Br)cc2Br)c(Br)c1
active: Potency [4] 43.6 µM | Potency [16] 38.9 µM
inactive: Potency [1] | Potency [2] | Potency [20] | Potency [5] | Potency [6] | Potency [7] | Potency [8] | Potency [9] | Potency [10] | Potency [11] | Potency [12] | Potency [13] | Potency [14] | Potency [17] | Potency [18] | Potency [19]

C[C@]12CCC(=O)C[C@@H]1CC[C@@H]1[C@@H]2CC[C@]2(C)[C@@H](O)CC[C@@H]12
43.1 µM (active) and inactive: Potency [2]
inactive: Potency [1] | Potency [20] | Potency [5] | Potency [6] | Potency [7] | Potency [8] | Potency [10] | Potency [12] | Potency [13] | Potency [14] | Potency [15] | Potency [17] | Potency [18]
active: Potency [3] 21.6 µM | Potency [4] 21.6 µM | Potency [16] 21.6 µM
38.4 µM (active) and inactive: Potency [11]

N#CCCCl
inactive: Potency [1] | Potency [2] | Potency [3] | Potency [20] | max response [4] 2.74% and -10.7% | Potency [5] | Potency [6] | Potency [7] | Potency [8] | Potency [9] | Potency [10] | Potency [11] | Potency [12] | Potency [13] | Potency [14] | Potency [16] | Potency [17] | Potency [18] | Potency [19]

O=C(NC(=O)c1c(F)cccc1F)Nc1ccc(Cl)cc1
inactive: Potency [1] | Potency [2] | Potency [3] | Potency [20] | Potency [5] | Potency [6] | Potency [7] | Potency [8] | Potency [9] | Potency [10] | Potency [11] | Potency [12] | Potency [13] | Potency [14] | Potency [17] | Potency [18] | Potency [19]

N[C@@H](Cc1ccc(N(CCCl)CCCl)cc1)C(=O)O
inactive: Potency [1] | Potency [2] | Potency [3] | Potency [20] | Potency [5] | Potency [6] | Potency [7] | Potency [10] | Potency [11] | Potency [12] | Potency [14] | Potency [15] | Potency [16] | Potency [17] | Potency [18] | Potency [19]
active: Potency [4] 4.69 µM

NC(=S)Nc1ccccc1
active: Potency [4] 4.98 µM
inactive: Potency [1] | Potency [3] | Potency [20] | max response [4] -2.05% | Potency [7] | Potency [10] | Potency [15] | Potency [17] | Potency [19]
55.9 µM (active) and inactive: Potency [9]
49.8 µM (active) and inactive: Potency [6] | Potency [8] | Potency [11] | Potency [12] | Potency [13] | Potency [14]
8.86 µM (active) and inactive: Potency [16]

CC(C)(OOC(C)(C)c1ccccc1)c1ccccc1
inactive: Potency [1] | Potency [3] | Potency [20] | max response [4] -13.8% and -15.4% | Potency [6] | Potency [7] | Potency [8] | Potency [9] | Potency [10] | Potency [12] | Potency [13] | Potency [14] | Potency [16] | Potency [17] | Potency [19]
active: Potency [2] 24.2 µM and 49 µM | Potency [5] 48.3 µM and 49 µM | Potency [11] 24.2 µM and 49 µM | Potency [18] 43.6 µM

CCOc1cc(Oc2ccc(C(F)(F)F)cc2Cl)ccc1[N+](=O)[O-]
inactive: Potency [1] | Potency [2] | Potency [20] | max response [4] -24.7% | Potency [5] | Potency [6] | Potency [7] | Potency [8] | Potency [9] | Potency [10] | Potency [11] | Potency [12] | Potency [13] | Potency [14] | Potency [18] | Potency [19]

O=C(Nc1ccc(Br)cc1)c1cc(Br)cc(Br)c1O
38.9 µM (active) and inactive: Potency [2] | Potency [11]
inactive: Potency [3] | Potency [20] | Potency [15] | Potency [16] | Potency [17]
inactive and 43.6 µM (active): Potency [6] | Potency [12]
inactive and 38.9 µM (active): Potency [14]
active: Potency [1] 43.5 µM | Potency [4] 17.3 µM and 19.5 µM | Potency [8] 38.9 µM | Potency [9] 19.4 µM and 24.5 µM and 23.9 µM | Potency [10] 24.5 µM | Potency [13] 19.4 µM and 27.5 µM and 21.3 µM | Potency [19] 21.8 µM

c1ccc(NNc2ccccc2)cc1
inactive and 43.6 µM (active): Potency [19]
inactive: Potency [1] | Potency [3] | Potency [20] | max response [4] -4.96% and -2.46% | Potency [6] | Potency [7] | Potency [8] | Potency [9] | Potency [10] | Potency [12] | Potency [13] | Potency [14] | Potency [16] | Potency [17] | Potency [18]
active: Potency [2] 24.5 µM | Potency [5] 24.5 µM | Potency [11] 24.5 µM

CCCCN(CC)c1c([N+](=O)[O-])cc(C(F)(F)F)cc1[N+](=O)[O-]
active: Potency [17] 17.7 µM
inactive: Potency [1] | Potency [2] | Potency [3] | Potency [20] | max response [4] -1.03% and 20.2% | Potency [5] | Potency [6] | Potency [7] | Potency [8] | Potency [9] | Potency [10] | Potency [11] | Potency [12] | Potency [13] | Potency [14] | Potency [16] | Potency [18] | Potency [19]
